Bioassay records: PubChem, National Center for Advancing Translational Sciences (NCATS)
The entries come from a sample that favours hits as a whole.
Pf Dd2 growth = Plasmodium falciparum Dd2 growth inhibition; P. falciparum Dd2 growth, SYBR Green, 72 h; Potency, µM (highest dose often 28.9 µM), for the others: at the highest dose activity, negative = inhibition, hits mostly inhibitors; hit rate 4.3% among 120,000; AID 1347417; active means well fitted inhibition curve with a large enough effect;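 further: plate controls were DMSO vehicle for no effect and reference drug for full effect; nearly all actives have a fitted effect of over 65% in size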
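Readout: SYBR Green fluorescence, 485 nm excitation, 535 nm emission, after ~16 h lysis at 37C. Before that, Dd2-infected red cells (2.5% hematocrit) grew 72 h with compound, 29 uM top final concentration.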
The depositor's hits bear a star; [ ] = dose if it differs, or a comment. Potency means the concentration at half of the fitted maximal effect.

Screening O=C(CCC1CC1)N1CCC(c2cc(Cc3ccccc3)[nH]n2)CC1 returned Pf Dd2 growth -21%.
COc1ccc(-c2cc(-c3c(C)noc3C)c3cncn3c2)cc1OC was read as Pf Dd2 growth 7.1µM*.
For O=C(Nc1ccc(Cl)c(-c2nc3cc(Cl)ccc3o2)c1)c1cc2ccccc2o1 the results were Pf Dd2 growth 2%.
`CC(C)(C)c1oc(C(N)=O)cc1CN1CCCC(CO)(CC2CC2)C1` (centres undefined) gave Pf Dd2 growth -21%.
For c1cc2c(cc1CN1CCOCC1)CNCCO2 the results were Pf Dd2 growth 7.9µM*.
Screening Cc1cccc(C(=O)N2C(C(=O)N3CCOCC3)COC23CCN(C(=O)CC(C)(C)C)CC3)c1 (centres undefined) returned Pf Dd2 growth 7%.
Screening Nc1c(C(=O)Nc2cccc(C(F)(F)F)c2)c2ccccn2c1C(=O)c1ccccc1 returned Pf Dd2 growth inactive.
Screening Cc1ccc(Nc2sc(C(=O)c3ccccc3)c(N)c2S(=O)(=O)c2ccccc2)c(C)c1 returned Pf Dd2 growth 10µM*.
CCCCNC(=O)C1c2ccccc2C(=O)N(Cc2ccccc2)C12CCCC2 (centres undefined) was read as Pf Dd2 growth -6%.
`CC(C)CC(=O)N[C@H](C)c1onc(-c2ccc(Cl)cc2)c1C(=O)O` gave Pf Dd2 growth -2%[44.1 µM].
Screening COc1ccccc1C(=O)N1CCC(CCOc2ccncc2)C1 (centres undefined) returned Pf Dd2 growth 8%.
Screening CC(=O)N1Cc2ccccc2CC2(CCN(Cc3ccccn3)C2)C1 (centres undefined) returned Pf Dd2 growth -13%.
For Cc1ccc(Cc2nc3ccccc3nc2SCC(=O)N2CCN(c3ccc(F)cc3)CC2)cc1 the results were Pf Dd2 growth 20%.
For O=C(NCCc1nc2ccccc2n1Cc1ccc(Cl)cc1)c1ccccc1 the results were Pf Dd2 growth 9%.
CCCC1COCCN1C(=O)c1cccc(CC2CCNCC2)c1 (centres undefined) was read as Pf Dd2 growth -2%.
For O=C(COc1ccccc1)N1C[C@@H]2C[C@H](C1)c1c(NS(=O)(=O)c3ccccc3)ccc(=O)n1C2 the results were Pf Dd2 growth -25%.
Screening COc1cccc(C(=O)N2CCC(n3c(=O)[nH]c4ccccc43)CC2)c1 returned Pf Dd2 growth 11%.
CCOCc1nc(C2CCCN(C(=O)Cc3cccc(C)c3)C2)no1 (centres undefined) was read as Pf Dd2 growth 20%.
For c1ccc(-c2nc(-c3cnccn3)no2)c(OC2CNC2)c1 the results were Pf Dd2 growth -16%.
`O=C(c1cn(-c2ccccc2)nn1)N1CCOC(c2ccc(F)cc2)C1` (centres undefined) gave Pf Dd2 growth -11%.
Screening O=C(c1ccccc1F)N1CCCC(c2noc(COc3ccccc3)n2)C1 (centres undefined) returned Pf Dd2 growth -6%.
CC1(C(=O)NCCCc2ccccc2)CCCCC(=O)N1 (centres undefined) was read as Pf Dd2 growth inactive.
Screening COCC(=O)N[C@H]1C[C@@H](Cc2cc(-c3ccccc3)on2)C1(C)C returned Pf Dd2 growth 7.9µM*.
For Cc1ccc(S(=O)(=O)c2nc(S(=O)(=O)c3ccc(C)cc3)c(NCCCOC(C)C)s2)cc1 the results were Pf Dd2 growth 2.2µM*.
For COCCn1cc(CN(C)Cc2ccccc2)ccc1=O the results were Pf Dd2 growth 3%.
`CN1C[C@@H](NC(=O)Nc2ccc(Cl)cc2)C[C@H]1c1nc(-c2ccc(F)cc2)no1` gave Pf Dd2 growth 14µM*.
For COCc1noc([C@@H]2CN(Cc3cccc(F)c3)C[C@H]2COC)n1 the results were Pf Dd2 growth 17%.
For COc1ccc(-c2cc(C[C@H]3CNCC[C@H]3CC(=O)N3CCN(c4ccccc4OC)CC3)no2)cc1 the results were Pf Dd2 growth -26%.
For CCCc1noc(-c2cn(C3CCN(C(=O)c4ccc(C)cc4)CC3)nn2)n1 the results were Pf Dd2 growth 8%.
For COCC(=O)N1CCN(c2nc3ncccc3o2)CC1 the results were Pf Dd2 growth -5%[44.1 µM].
Screening CCOc1ccccc1-c1nccn1C1COc2ccccc2C1 (centres undefined) returned Pf Dd2 growth -12%.
Screening COc1cccc(CN2CC3(C2)NC(=O)c2ccccc2O3)c1 returned Pf Dd2 growth -4%[44.1 µM].
`CCCC1=Nc2cc(C(=O)NCCc3ccc(OC)c(OC)c3)ccc2Sc2ccc(C)cc21` gave Pf Dd2 growth 10µM*.
Screening COc1ccc(N2CCN(CCCNC(=O)c3ccc4nc(N5CCCCC5)sc4c3)CC2)cc1 returned Pf Dd2 growth 7%.
For Cc1cc(C)n(-c2ccc(F)cc2CN2CCCC(CO)(Cc3ccccc3)C2)n1 (centres undefined) the results were Pf Dd2 growth 8.9µM*.
Screening Cc1ccc(CNC(=O)c2ccc3c(c2)CNCCO3)cc1 returned Pf Dd2 growth -6%.
Screening Cc1cc(C(=O)N[C@H]2CCOC[C@H]2C2CCOCC2)ccc1N1CCOCC1 returned Pf Dd2 growth -1%.
CN1CCNc2cc(Nc3ccc(F)c(Cl)c3)ncc2C1 was read as Pf Dd2 growth -27%[44.1 µM].
COc1ccc(-c2ccc3nc(-c4cc(F)cc(F)c4)oc3c2)c(OC)c1OC was read as Pf Dd2 growth 4%.
For CCOC(=O)C[C@@H]1C[C@@H](C(C)C)[C@H](CNS(=O)(=O)c2ccc(OC)cc2)C=C1C the results were Pf Dd2 growth -19%[44.1 µM].
`CC1=C[C@@H](CNS(=O)(=O)c2cccc(C#N)c2)[C@H](C(C)C)C[C@H]1CC(=O)NCc1cccnc1` gave Pf Dd2 growth -4%.
`Cc1nn2c(c1-c1cccnc1N1CCOCC1)N(CC1CC1)CCC2` gave Pf Dd2 growth inactive.
CCOC(=O)c1cnc2ccc(OC)cc2c1NCCc1ccccc1 was read as Pf Dd2 growth 4µM*.
`CC1(C)[C@H](Cc2cc(CC3CCCCC3)on2)C[C@@H]1NC(=O)c1ccco1` gave Pf Dd2 growth 5µM*.
Screening Cc1cc(Br)ccc1NC(=O)Cn1nc2c(cc1=O)CCCCC2 returned Pf Dd2 growth -18%.
For COCCCNC(=O)c1nc2nc(-c3ccccc3)c(Cl)cc2n1C the results were Pf Dd2 growth -27%[44.1 µM].
For CC(C)N1CC2CCC(C1)N2Cc1cccc(-c2ccsc2)c1 the results were Pf Dd2 growth 11µM*.
For O=C(NCc1ccc(F)cc1)C1COC2(CCCCC2)N1C(=O)c1cccc(F)c1 (centres undefined) the results were Pf Dd2 growth -11%.
`Cc1ccc(F)cc1S(=O)(=O)N(C)CC1CCOCC1` gave Pf Dd2 growth 14%.
